Records with an inconclusive call do not appear. Activity calls are given as the source filed them. Unless noted, calls come from the whole dose curve; as a rule, active = well fitted curve in the direction sought with a large enough effect in the repeat runs; inconclusive = weak or mixed curves; inactive = no such curve, though single readings can be large; an effect the other way counts as inactive or inconclusive.
Experiments:
[1] = target: Luciferin 4-monooxygenase (Photinus pyralis) (UniProt P08659); assay: qHTS assay to identify small molecule inhibitors of firefly luciferase (AID 1224835); note: nearly all actives have a fitted effect of over 25% in size
Luciferin 4-monooxygenase (Photinus pyralis), sequence (P08659 whole entry, looked up): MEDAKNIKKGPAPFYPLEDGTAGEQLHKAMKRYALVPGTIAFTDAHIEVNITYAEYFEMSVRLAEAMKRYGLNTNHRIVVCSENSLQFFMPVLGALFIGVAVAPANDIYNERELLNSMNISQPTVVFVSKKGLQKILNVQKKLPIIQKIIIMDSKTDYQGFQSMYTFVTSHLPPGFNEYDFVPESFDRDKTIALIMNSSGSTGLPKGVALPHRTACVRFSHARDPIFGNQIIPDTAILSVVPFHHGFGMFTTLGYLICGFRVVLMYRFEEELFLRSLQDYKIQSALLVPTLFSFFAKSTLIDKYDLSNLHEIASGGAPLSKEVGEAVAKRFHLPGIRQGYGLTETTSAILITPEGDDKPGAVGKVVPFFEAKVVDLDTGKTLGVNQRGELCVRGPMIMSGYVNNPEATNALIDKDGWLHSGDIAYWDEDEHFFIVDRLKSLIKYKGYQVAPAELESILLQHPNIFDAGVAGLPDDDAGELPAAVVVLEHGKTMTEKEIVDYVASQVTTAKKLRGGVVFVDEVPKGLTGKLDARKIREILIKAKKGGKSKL
Procedure, shortened: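 Inhibition of purified Photinus luciferase is measured by luminescence. Substrate levels (D-luciferin, ATP) sit at their KM values. Each compound is tested in a concentration series.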

[2] = qHTS assay to identify small molecule agonists of the constitutive androstane receptor (CAR) signaling pathway - cell viability counter screen (AID 1224836); note: nearly all actives have a fitted effect of over 45% in size
Procedure, shortened: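 Multiplexed viability check: HepG2-CYP2B6-hCAR cells, 15-point compound dosing, 0.75 uM PK11195 final, 23 h at 37 C, CellTiter-Fluor fluorescence.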

[3] = qHTS assay to identify small molecule antagonists of the constitutive androstane receptor (CAR) signaling pathway - cell viability counter screen (AID 1224837); note: nearly all actives have a fitted effect of over 45% in size
Procedure, shortened: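 HepG2 cells stably expressing hCAR and a CYP2B6-2.2kb reporter were plated and pre-incubated 4 hr at 37 C/5% CO2, then given compounds at 15 concentrations plus 50 nM CITCO (final). After 23 hr, viability was read by CellTiter-Fluor fluorescence.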

[4] = target: Nuclear receptor subfamily 1 group I member 3 (Homo sapiens) (UniProt Q14994); assay: qHTS assay to identify small molecule antagonists of the constitutive androstane receptor (CAR) signaling pathway (AID 1224838); note: nearly all actives have a fitted effect of over 40% in size
Nuclear receptor subfamily 1 group I member 3 (Homo sapiens), sequence (Q14994 whole entry, looked up): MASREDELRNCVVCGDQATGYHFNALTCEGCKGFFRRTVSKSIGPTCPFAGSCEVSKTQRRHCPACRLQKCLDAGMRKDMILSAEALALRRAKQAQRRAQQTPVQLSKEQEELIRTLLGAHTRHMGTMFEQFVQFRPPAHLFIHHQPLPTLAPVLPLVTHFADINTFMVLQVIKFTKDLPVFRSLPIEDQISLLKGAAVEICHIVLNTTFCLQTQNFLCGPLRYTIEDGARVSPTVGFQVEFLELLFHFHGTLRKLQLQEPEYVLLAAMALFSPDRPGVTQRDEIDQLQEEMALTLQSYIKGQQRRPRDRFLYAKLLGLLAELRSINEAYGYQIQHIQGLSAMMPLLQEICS
Procedure, shortened: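 HepG2 cells stably co-transfected with hCAR and a CYP2B6-2.2kb luciferase reporter were seeded 4 h before compound addition at 15 concentrations. Cells were stimulated with 50 nM CITCO (final) for 24 h at 37 C; luciferase luminescence was then read.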

[5] = target: Nuclear receptor subfamily 1 group I member 3 (Homo sapiens) (UniProt Q14994); assay: qHTS assay to identify small molecule agonists of the constitutive androstane receptor (CAR) signaling pathway (AID 1224839);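 note: HepG2 cells stably carrying human CAR and a CYP2B6 luciferase reporter; nearly all actives have a fitted effect of over 15% in size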
Procedure, shortened: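 Using human hepatoma HepG2 cells engineered with hCAR and a CYP2B6-2.2kb reporter, 15-concentration compound series were incubated 24 h alongside PK11195 at 0.75 uM final, with luminescence quantified afterwards.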

[6] = qHTS assay to identify small molecule antagonists of the estrogen related receptor signaling pathway with the pleiotropic PPARgamma coactivator (PGC) from Tox21 10K library - cell viability counter screen (AID 1224840; active = well fitted cell-killing curve with a large enough effect in the repeat runs, not every such curve was filed as active; note: nearly all actives have a fitted effect of over 40% in size)
Procedure, shortened: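 PGC/ERR cells were seeded at 2,000 cells/well and left 6 hours at 37 C/5% CO2 before pin-tool addition of compounds in DMSO. After 17.5 hours at 37 C, CellTiter-Fluor was added and fluorescence read 30 minutes later.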

[7] = target: Thyrotropin receptor (Homo sapiens) (UniProt P16473); assay: qHTS assay to identify small molecule agonists of the thyroid stimulating hormone receptor (TSHR) signaling pathway (AID 1224843; calls by dose curve; note: nearly all actives have a fitted effect of over 45% in size)
Thyrotropin receptor (Homo sapiens), sequence (P16473 whole entry, looked up): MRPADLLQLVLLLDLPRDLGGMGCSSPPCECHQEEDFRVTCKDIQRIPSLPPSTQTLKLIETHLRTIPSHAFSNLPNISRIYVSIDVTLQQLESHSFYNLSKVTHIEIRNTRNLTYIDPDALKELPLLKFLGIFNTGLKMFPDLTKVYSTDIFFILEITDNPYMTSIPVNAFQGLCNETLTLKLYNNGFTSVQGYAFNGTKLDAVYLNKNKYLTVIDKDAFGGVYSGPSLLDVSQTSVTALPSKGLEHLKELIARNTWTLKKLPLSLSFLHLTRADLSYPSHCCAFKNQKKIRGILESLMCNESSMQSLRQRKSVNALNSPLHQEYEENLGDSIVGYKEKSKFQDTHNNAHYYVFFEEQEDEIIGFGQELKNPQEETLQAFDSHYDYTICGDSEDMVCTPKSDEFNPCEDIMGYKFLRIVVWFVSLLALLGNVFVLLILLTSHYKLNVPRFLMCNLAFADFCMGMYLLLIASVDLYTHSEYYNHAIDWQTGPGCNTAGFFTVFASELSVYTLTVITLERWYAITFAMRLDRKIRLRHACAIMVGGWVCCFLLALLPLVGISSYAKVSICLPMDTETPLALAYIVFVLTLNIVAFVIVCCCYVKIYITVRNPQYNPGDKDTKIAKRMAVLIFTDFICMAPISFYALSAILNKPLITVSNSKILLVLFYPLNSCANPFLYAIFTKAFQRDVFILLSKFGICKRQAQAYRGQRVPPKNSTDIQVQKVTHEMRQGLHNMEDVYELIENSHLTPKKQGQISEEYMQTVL
Procedure, shortened: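 Screening of the Tox21 10K collection used HEK293 cells engineered with TSHR at 800 cells per well. After a 30-min room-temperature compound exposure, HTRF cAMP reagents were added and fluorescence recorded 1 h later.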

[8] = qHTS assay to identify small molecule agonists of the hypoxia (HIF-1) signaling pathway - cell viability counter screen (AID 1224844; calls by dose curve; note: nearly all actives have a fitted effect of over 50% in size)
Procedure, shortened: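 HRE-bla ME-180 cells in medium with 0.5% dialyzed FBS were preincubated 5 hrs at 37C, exposed to compounds for 17 hrs, then viability was read as CellTiter-Glo luminescence after 30 min at room temperature, in the reporter wells.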

[9] = qHTS assay to identify small molecule agonists of H2AX (AID 1224845; active = well fitted activation curve with a large enough effect in the signal ratio in the repeat runs, not every such curve was filed as active; the % refers to the signal ratio)
Procedure, shortened: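 Phospho-H2AX Ser139 measured by HTRF (ex 320 nm; em 665 and 620 nm) after 24 hr antibody incubation. Compounds, 15 concentrations, 0.76% DMSO, were applied to CHO-K1 cells for 3hr at 37C before lysis.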

[10] = qHTS assay to identify small molecule agonists of the hypoxia (HIF-1) signaling pathway (AID 1224846; active = well fitted activation curve with a large enough effect in the signal ratio in the repeat runs, not every such curve was filed as active; the % refers to the signal ratio)
Procedure, shortened: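 HRE-bla ME-180 cells (beta-lactamase reporter under hypoxia response element) were plated at 2,000 cells/well in medium with 0.5% dialyzed FBS, rested 5 hrs, then given compounds in DMSO for 17 hrs at 37C, 5% CO2. Reporter induction was read with CCF4-AM FRET substrate.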

[11] = qHTS assay to identify small molecule agonists of H2AX - cell viability counter screen (AID 1224847; calls by dose curve;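 note: wild-type CHO-K1 cells; top concentration of the series differs between compounds; nearly all actives have a fitted effect of over 30% in size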)
Procedure, shortened: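 After overnight plating of 1000 CHO-K1 cells per well, a 15-concentration compound series was applied for 3 hr at 37C. Luminescence from CellTiter-Glo, read following 30 min at room temperature, reflected cell viability.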

[12] = qHTS RealTime-Glo MT Cell Viability Assay in HepG2 cells - 24 hour (AID 1224867); note: nearly all actives have a fitted effect of over 50% in size
Procedure, shortened: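 qHTS, HepG2, 600 cells/well, RealTime-Glo (NanoLuc + prosubstrate) added with cells; 5 h preincubation; DMSO compound addition; 37 C; luminescence at 0/8/16/24/32/40 h.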

[13] = qHTS RealTime-Glo MT Cell Viability Assay in HEK293 cells - 32 hour (AID 1224868); note: top concentration of the series differs between compounds; nearly all actives have a fitted effect of over 50% in size
Procedure, shortened: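 Assay medium contained NanoLuc luciferase plus cell-permeant prosubstrate, added with HEK293 cells at 600 cells/well. After 5 h at 37 C/5% CO2 compounds were added; plates stayed at 37 C for 40 h with serial luminescence reads.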

[14] = A CellTox Green Cytotoxicity Assay to monitor cytotoxicity in HEK293 cells - 0 hour (AID 1224869); note: nearly all actives have a fitted effect of over 50% in size
Procedure, shortened: (§1)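 HEK293 cells premixed with CellTox Green dye were seeded at 600 cells/well and left 5 h at 37 C/5% CO2 before pin transfer of 23 nL compound in DMSO. Fluorescence from dye bound to dead-cell DNA was read during 40 h treatment.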

[15] = qHTS RealTime-Glo MT Cell Viability Assay in HepG2 cells - 40 hour (AID 1224870); note: nearly all actives have a fitted effect of over 50% in size
Procedure, shortened: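 Real-time viability: cells seeded at 600 per well together with NanoLuc and cell-permeant prosubstrate, compounds added after 5 h incubation. Luminescence tracked at 0, 8, 16, 24, 32 and 40 h of exposure.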

[16] = A CellTox Green Cytotoxicity Assay to monitor cytotoxicity in HEK293 cells - 40 hour (AID 1224871); note: nearly all actives have a fitted effect of over 45% in size
Procedure, shortened: as §1

[17] = qHTS assay to identify small molecule antagonists of the estrogen related receptor signaling pathway with the pleiotropic PPARgamma coactivator (PGC) from Tox21 10K library (AID 1224841; call rule not given here)
Procedure, shortened: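 PGC/ERR reporter cells were seeded at 2,000 cells/well and held 6 hours at 37 C/5% CO2 before pin-tool addition of compounds in DMSO. After 18 hours at 37 C, One-Glo was added and luminescence read after 30 minutes at room temperature.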

[18] = qHTS assay to identify small molecule antagonists of the estrogen related receptor (ERR) signaling pathway from Tox21 library (AID 1224848); note: nearly all actives have a fitted effect of over 50% in size
Procedure, shortened: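 Antagonist-mode screen of the Tox21 10K library in an NTP-provided ERR reporter cell line; 18 h compound exposure at 37 C, luminescence measured with ONE-Glo.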

[19] = qHTS assay to identify small molecule agonists of the estrogen related receptor (ERR) signaling pathway from Tox21 library (AID 1224849; calls by dose curve; note: nearly all actives have a fitted effect of over 15% in size); settings: ERR reporter cell line, ONE-Glo luciferase, 18 h; at 92.4 µM (top of the series) unless noted
Procedure, shortened: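 ERR reporter cell line (NTP) seeded, rested 6 h at 37 C/5% CO2, then pinned with Tox21 compounds in DMSO. After 18 h at 37 C, ONE-Glo luciferase luminescence was read following 30 min at room temperature.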

[20] = qHTS assay to identify small molecule agonists of the estrogen related receptor signaling pathway with the pleiotropic PPARgamma coactivator (PGC) from Tox21 10K library (AID 1224842); note: nearly all actives have a fitted effect of over 15% in size
Procedure, shortened: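 Luminescence from One-Glo (30 min, room temperature) measured after PGC/ERR cells had 18 h at 37 C with pinned compound (23 nL in DMSO). Cells had been seeded at 2,000 per well and pre-incubated 6 h.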
% is set by controls: 0 for no effect and ±100 for the full control effect.

CCCC(C)CCC(C)=O (configuration not stated)
inactive: Potency [1] | Potency [2] | Potency [3] | Potency [4] | Potency [5] | Potency [6] | Potency [7] | Potency [8] | Potency [9] | outcome [10] | Potency [11] | Potency [12] | Potency [13] | Potency [14] | Potency [15] | Potency [16]

CCCCCCCC/C=C\CCCCCCCC(=O)OCCOC(=O)CCCCCCC/C=C\CCCCCCCC
inactive: Potency [1] | Potency [2] | Potency [3] | Potency [4] | Potency [5] | Potency [6] | Potency [7] | Potency [8] | Potency [9] | outcome [10] | Potency [11] | Potency [12] | Potency [13] | Potency [14] | Potency [15] | Potency [16]

CCOC(=O)CN
inactive: Potency [1] | Potency [2] | Potency [3] | Potency [4] | Potency [5] | Potency [6] | Potency [7] | Potency [8] | Potency [9] | outcome [10] | Potency [11] | Potency [12] | Potency [13] | Potency [14] | Potency [15] | Potency [16]

CC(C)(C)C1=CC(=O)C=C(C(C)(C)C)C1=O
inactive: Potency [1] | Potency [2] | Potency [3] | Potency [4] | Potency [5] | Potency [6] | Potency [7] | Potency [8] | Potency [9] | outcome [10] | Potency [11] | Potency [12] | Potency [13] | Potency [14] | Potency [15]

CO[Si](CCC1CCC2OC2C1)(OC)OC (configuration not stated)
inactive: Potency [1] | Potency [2] | Potency [3] | Potency [4] | Potency [5] | Potency [6] | Potency [17] | Potency [7] | Potency [8] | Potency [9] | outcome [10] | Potency [18] | activity change, positive = activation [19] 0.732% | Potency [12] | Potency [13] | Potency [14] | Potency [15]

C/C=C/CO
inactive: Potency [1] | Potency [2] | Potency [3] | Potency [4] | Potency [5] | Potency [6] | Potency [7] | Potency [8] | Potency [9] | outcome [10] | Potency [11] | Potency [12] | Potency [13] | Potency [14] | Potency [15] | Potency [16]

C1CC(COCC2CO2)CCC1COCC1CO1 (configuration not stated)
inactive: Potency [1] | Potency [2] | Potency [3] | Potency [4] | Potency [5] | Potency [6] | Potency [20] | Potency [7] | Potency [9] | Potency [11] | activity change, positive = activation [19] -24.4% | Potency [12] | Potency [13] | Potency [14] | Potency [15] | Potency [16]

Cc1cncc(C)c1
inactive: Potency [1] | Potency [2] | Potency [3] | Potency [4] | Potency [5] | Potency [6] | Potency [7] | Potency [8] | Potency [9] | outcome [10] | Potency [11] | Potency [18] | Potency [12] | Potency [13] | Potency [15]

— PubChem BioAssay (Tox21)
